According to PubChem BioAssay (Tox21):
Inconclusive results are not listed. Active and inactive are the calls of the source. Calls follow the shape of the dose curve; as a rule, active = well fitted cell-killing curve with a large enough effect in the repeat runs; inconclusive = weak or mixed curves, or effect the other way; inactive = flat fitted curve, though single readings scatter.

Test: qHTS RealTime-Glo MT Cell Viability Assay in HEK293 cells - 8 hour (AID 1224887); also: nearly all actives have a fitted effect of over 50% in size; as to activity change, negative = cytotoxicity: top concentration of the series differs between compounds
Details: RealTime-Glo luminescence; series mostly up to 76.8 µM; activity change, negative = cytotoxicity: at the top concentration
Excerpt: U.S. Tox21 Program National Center for Advancing Translational Sciences [NCATS] NIH Chemical Genomics Center [NCGC] U.S. Environmental Protection Agency [EPA] National Institutes of Environmental Health Sciences [NIEHS] National Toxicology Program [NTP] U.S. Food and Drug Administration [FDA] Tox21 Assay Overview: Measure of cell viability is critical in the cell-base assay. Analysis of cell viability is necessary for the characterization of cell responses to cytotoxic drugs and environmental stress. A RealTime-Glo MT Cell Viability Assay to monitor cell viability in real time of continues cell culture during 40 hours of compound treatment was used to screen Tox21 10K library compounds in Hek293 cells. The RealTime-Glo MT Cell Viability Assay is a nonlytic, homogeneous, bioluminescent method to measure cell viability in real time using a simple, plate-based method. The assay involves adding NanoLuc luciferase and a cell-permeant prosubstrate to cells in culture. Viable cells reduce the proprietary prosubstrate to generate a substrate for NanoLuc luciferase. This substrate diffuses from cells into the surrounding culture medium, where it is rapidly used by the NanoLuc Enzyme to produce a luminescent signal. The signal correlates with the number of viable cells, making the assay well suited for cytotoxicity studies.
Tox21 Assay Protocol Summary: The mixture of Hek293 cell suspension and reagents were dispensed at 600cells/6 ul/well in 1536-well tissue culture treated black solid bottom plates using a Multidrop dispenser. After the assay plates were incubated at a 37 C/5% CO2 incubator for 5 hours, 23 nL of compounds dissolved in DMSO, positive and negative controls was transferred to the assay plate by a pintool work station. The plates were incubated at 37 C for 40 hours. The luminescence intensity were measured at 0h, 8h, 16h, 24h, 32h and 40h time points using ViewLux plate reader during compound treatment.
% is scaled to controls: 0 for no effect and ±100 for the full control effect; potency is read from the fitted curve at half-maximal effect.

| Structure (SMILES) | activity change, negative = cytotoxicity | Potency |
| --- | --- | --- |
| CCOC(=O)NC(C)(C)Cc1ccc(Cl)cc1 | 2.81% [at 35.3 µM] (inactive) | – |
| O=C(NC(=O)c1c(F)cccc1F)Nc1cc(Cl)c(F)c(Cl)c1F | 0.924% (inactive) | – |
| NNC(N)=O | 4.1% (inactive) | – |
| O=[N+]([O-])CCO | 3.6% (inactive) | – |
| O=C(O)c1c(Cl)ccc2cc(Cl)cnc12 | 3.15% (inactive) | – |
| [P]#[In] | -5.92% (inactive) | – |
| CN(C)CCc1c[nH]c2cccc(OP(=O)(O)O)c12 | -2.34% (inactive) | – |
| C=C1C[C@@H]2[C@H](CC[C@]3(C)C(=O)CC[C@@H]23)[C@@]2(C)C=CC(=O)C=C12 | -9.89% [at 35.3 µM] (inactive) | – |
| Cn1c(N)nc2c3cccnc3ccc21 | -17.4% (inactive) | – |
| CN(CCO)CCO | 3.35% (inactive) | – |
| CCOP(=S)(OCC)Oc1ccc(Cl)cc1Cl | -1.15% (inactive) | – |
| C=C(C)[C@H]1CN[C@H](C(=O)O)[C@H]1CC(=O)O | 7.76% [at 35.3 µM] (inactive) | – |
| CCc1cc(OC)c(C[C@H](C)N)cc1OC | -4.2% (inactive) | – |
| O=C(O)C(Cl)Br (stereo not given) | -7.89% (inactive) | – |
| Clc1ccc(C(Cl)(Cl)Cl)cn1 | -2.31% (inactive) | – |
| CCCCS(=O)(=O)Cl | 3% (inactive) | – |
| Clc1nc(Cl)nc(Nc2ccccc2Cl)n1 | 7.35% (inactive) | – |
| CCOC(=O)N(C)N=O | 3.38% (inactive) | – |
| C/C(=N\NC(=O)Nc1cc(F)cc(F)c1)c1ncccc1C(=O)O | – | inactive |
| Oc1ccc(Cc2ccc(O)cc2)cc1 | -29% (inactive) | – |

| Structure (SMILES) | activity change, negative = cytotoxicity | Potency |
| --- | --- | --- |
| NC(=O)CS(=O)C(c1ccccc1)c1ccccc1 (stereo not given) | -0.58% [at 35.3 µM] (inactive) | – |
| CC(=O)CN(CC(C)=O)N=O | 6.99% (inactive) | – |
| CCNP(=S)(OC)O/C(C)=C/C(=O)OC(C)C (stereo not given) | -21.9% (inactive) | – |
| CC(C)(C)C(=O)Cl | 2.04% (inactive) | – |
| CC(C)[C@]12CC(=O)[C@H](C)[C@H]1C2 | -2.62% (inactive) | – |
| CS(=O)(=O)Cl | 1.97% (inactive) | – |
| CNC(=O)O/N=C(/CSC)C(C)(C)C | 3.18% (inactive) | – |
| CC1NCCOC1c1ccccc1 (stereo not given) | 0.567% [at 35.3 µM] (inactive) | – |
| CC(C)(C)NC[C@H](O)c1ccc(O)cc1Cl | 2.34% [at 35.3 µM] (inactive) | – |
| O=c1[nH]oc2c1CCNC2 | 5.7% [at 35.3 µM] (inactive) | – |
| COC(=O)[C@@H](N)CCCN/C(N)=N/[N+](=O)[O-] | 12.9% [at 35.3 µM] (inactive) | – |
| N#CC(Br)(Br)C(N)=O | -2.26% (inactive) | – |
| C=CC=O | 1.14% (inactive) | – |
| CCCCOC(C)=O | 8.3% (inactive) | – |
| CCCN1CCC[C@@H]2Cc3nc(N)ncc3C[C@H]21 | 0.349% [at 35.3 µM] (inactive) | – |
| CCN1CCCC1CNC(=O)C(O)(c1ccccc1)c1ccccc1 (stereo not given) | -5.82% [at 35.3 µM] (inactive) | – |
| CC[C@@H](CO)NC(=O)[C@@H]1C=C2c3cccc4[nH]cc(c34)C[C@H]2N(C)C1 | 5.8% [at 35.3 µM] (inactive) | – |
| O=C1C2CC=CCC2C(=O)N1SC(Cl)(Cl)Cl (stereo not given) | – | 27.1 µM (active) |
| S=C=S | 8.15% (inactive) | – |
| CCC(C(N)=O)N1CCCC1=O (stereo not given) | 3% [at 35.3 µM] (inactive) | – |
